Assay outcomes (PubChem)
In the library only some 10% were active in any assay of this set; here they are far more common.
HP1b chromo inh – HP1-beta chromodomain-methylated histone interaction inhibition; AlphaScreen HP1-beta / biotin-H3K9me3 peptide binding; AID 540317; hit rate 0.56% among 390,000; Potency, µM (titrated, usually from 114 µM), inactives show at the top dose activity change, negative = inhibition, actives largely listed as inhibitors; P83916; note: nearly all actives have a fitted effect of over 70% in size
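HP1-beta protein (50 nM final) preincubated 30 min at room temperature with biotinylated H3(1-18)K9me3 peptide (50 nM) in PBS pH 7.4, 0.01% Tween-20, then compound added for 30 min. AlphaScreen streptavidin donor/nickel chelate acceptor beads (10 ug/mL final), 30 min dark, luminescence read.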
GLS inh – glutaminase GLS (human) inhibition | hit rate 0.21% among 410,000 | GLS enzymatic activity, qHTS titration | AID 624170 | Potency, µM (top dose mostly 45.5 µM), inactives show top-dose activity change, negative = inhibition, most hits filed as inhibitors; note: % is set by controls: 0 for no effect and ±100 for the full control effect
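Glutamate formation by hKGA was monitored fluorometrically using coupled glutamate oxidase, HRP and Amplex Red. Substrate was added as 1 mM L-glutamine solution; incubation was 30 min at RT after an initial read.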
BAZ2B inh – inhibitors of human BAZ2B bromodomain | AlphaScreen BAZ2B-H3K14Ac peptide displacement | Potency, µM (titrated, usually from 114 µM), without a hit: at the highest dose activity change, negative = inhibition, most hits filed as inhibitors | AID 504333 | hit rate 4.4% among 360,000 | Q9UIF8; note: % is set by controls: 0 for no effect and ±100 for the full control effect; nearly all actives have a fitted effect of over 60% in size
Target sequence (Q9UIF8 whole entry, looked up): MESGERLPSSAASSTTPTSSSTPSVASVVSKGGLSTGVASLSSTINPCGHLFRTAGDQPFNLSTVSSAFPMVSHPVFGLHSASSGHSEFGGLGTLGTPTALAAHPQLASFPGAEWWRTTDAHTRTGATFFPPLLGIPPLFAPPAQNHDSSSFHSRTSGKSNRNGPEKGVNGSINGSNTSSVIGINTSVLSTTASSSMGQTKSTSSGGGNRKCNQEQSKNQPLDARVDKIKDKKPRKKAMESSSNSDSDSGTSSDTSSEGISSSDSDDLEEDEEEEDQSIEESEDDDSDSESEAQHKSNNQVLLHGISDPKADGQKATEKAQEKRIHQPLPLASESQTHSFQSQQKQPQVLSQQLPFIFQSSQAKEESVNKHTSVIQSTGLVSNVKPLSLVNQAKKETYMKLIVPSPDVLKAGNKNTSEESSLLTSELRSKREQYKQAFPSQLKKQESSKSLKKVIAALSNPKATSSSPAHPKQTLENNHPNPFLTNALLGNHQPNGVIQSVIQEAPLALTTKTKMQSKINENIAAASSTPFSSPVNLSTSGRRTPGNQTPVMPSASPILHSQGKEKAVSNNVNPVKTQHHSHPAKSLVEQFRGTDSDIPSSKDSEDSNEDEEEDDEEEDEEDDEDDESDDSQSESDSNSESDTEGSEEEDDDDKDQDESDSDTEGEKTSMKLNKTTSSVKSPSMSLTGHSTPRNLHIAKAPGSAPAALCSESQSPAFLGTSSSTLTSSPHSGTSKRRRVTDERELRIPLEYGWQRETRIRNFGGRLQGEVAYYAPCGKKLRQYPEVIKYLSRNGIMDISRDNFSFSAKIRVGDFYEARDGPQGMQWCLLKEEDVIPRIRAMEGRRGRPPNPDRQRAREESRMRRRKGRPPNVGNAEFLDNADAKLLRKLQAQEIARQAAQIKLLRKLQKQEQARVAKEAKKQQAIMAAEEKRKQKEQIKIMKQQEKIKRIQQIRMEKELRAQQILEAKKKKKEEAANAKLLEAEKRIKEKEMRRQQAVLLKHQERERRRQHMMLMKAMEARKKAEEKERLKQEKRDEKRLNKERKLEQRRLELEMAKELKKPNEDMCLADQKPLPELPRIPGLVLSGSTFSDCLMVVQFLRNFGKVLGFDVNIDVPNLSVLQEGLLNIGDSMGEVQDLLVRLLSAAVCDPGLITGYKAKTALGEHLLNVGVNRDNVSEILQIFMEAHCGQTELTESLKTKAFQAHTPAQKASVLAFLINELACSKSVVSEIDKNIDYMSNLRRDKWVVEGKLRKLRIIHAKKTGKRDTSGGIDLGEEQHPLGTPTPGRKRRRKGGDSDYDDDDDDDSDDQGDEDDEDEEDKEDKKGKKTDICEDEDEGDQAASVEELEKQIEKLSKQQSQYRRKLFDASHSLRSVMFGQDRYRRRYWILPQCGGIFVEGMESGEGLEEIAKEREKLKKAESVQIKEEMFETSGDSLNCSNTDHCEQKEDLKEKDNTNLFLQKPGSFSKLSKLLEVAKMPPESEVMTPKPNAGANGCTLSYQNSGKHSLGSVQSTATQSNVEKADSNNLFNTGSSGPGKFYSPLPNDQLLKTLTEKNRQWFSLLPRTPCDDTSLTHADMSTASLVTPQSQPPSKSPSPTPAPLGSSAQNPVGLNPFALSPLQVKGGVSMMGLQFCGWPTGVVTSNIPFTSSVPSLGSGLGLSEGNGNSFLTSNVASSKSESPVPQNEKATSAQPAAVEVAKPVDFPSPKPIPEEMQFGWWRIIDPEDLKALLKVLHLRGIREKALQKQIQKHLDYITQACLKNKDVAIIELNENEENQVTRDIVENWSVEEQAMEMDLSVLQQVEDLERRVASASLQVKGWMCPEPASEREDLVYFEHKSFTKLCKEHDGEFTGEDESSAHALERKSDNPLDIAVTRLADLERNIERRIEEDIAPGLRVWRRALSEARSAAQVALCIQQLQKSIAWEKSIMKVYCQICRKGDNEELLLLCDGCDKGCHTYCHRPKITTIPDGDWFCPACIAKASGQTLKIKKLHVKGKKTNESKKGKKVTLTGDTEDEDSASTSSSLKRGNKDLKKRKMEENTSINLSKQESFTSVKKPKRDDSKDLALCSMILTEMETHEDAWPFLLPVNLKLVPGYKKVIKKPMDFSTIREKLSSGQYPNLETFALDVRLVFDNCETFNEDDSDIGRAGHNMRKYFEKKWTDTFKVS
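Complex of BAZ2B and biotin-H3K14Ac (50 nM apiece) forms over 30 min at RT, then faces library compounds up to 110 uM for another 30 min; AlphaScreen beads added, 20 min dark incubation, luminescence read.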
JMJD2A Tudor inh – blocks the human JMJD2A Tudor domain | AlphaScreen JMJD2A-Tudor / H3K4me3 peptide binding | hit rate 4.4% among 390,000 | Potency, µM (top dose mostly 114 µM), inactives show top-dose activity change, negative = inhibition, usual class: inhibitors | AID 504339; note: % is set by controls: 0 for no effect and ±100 for the full control effect; nearly all actives have a fitted effect of over 50% in size
L3MBTL1 block – blocks human L3MBTL1; AlphaScreen L3MBTL1–H3K9me1 peptide binding; Q9Y468; Potency, µM (doses to about 57.1 µM), without a hit: top-dose activity, negative = inhibition, actives largely listed as inhibitors; hit rate 0.66% among 230,000; note: % is set by controls: 0 for no effect and ±100 for the full control effect; nearly all actives have a fitted effect of over 60% in size
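Displacement of a biotinylated histone H3(1-15) peptide monomethylated at Lys9 (75 nM) from L3MBTL1 (50 nM) was measured by AlphaScreen after a 30 min room-temperature compound incubation; cefsulodin titration served as intraplate control.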
G9a inh – blocks human histone lysine methyltransferase G9a | hit rate 8.8% among 350,000 | AID 504332 | Potency, µM (top dose mostly 102 µM), inactives show at the highest dose activity, negative = inhibition, usual class: inhibitors | G9a H3K9 monomethylation, AlphaScreen, 2 h; note: % is set by controls: 0 for no effect and ±100 for the full control effect; nearly all actives have a fitted effect of over 75% in size
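Chemiluminescent proximity detection of H3K9 monomethylation, read after 10 min bead incubation in the dark. Reaction: 20 nM G9a, 500 nM biotin-H3K9 peptide, 20 uM SAM cofactor, 2 h, room temperature, following 15 min enzyme-compound preincubation.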
Numbers without * were called inactive; ? = inconclusive; . = no result given; ! = a repeat was not active; [ ] = another dose, or the depositor's remark. Calls come from the whole dose curve; as a rule, active = well fitted curve in the direction sought with a large enough effect; inconclusive = small, poorly fitted or top-dose-only effect, or another doubt; inactive = no such curve, though single readings can be large; an effect the other way counts as inactive or inconclusive. Potency is the fitted concentration of half-maximal effect.

SMILES	HP1b chromo inh	GLS inh	BAZ2B inh	JMJD2A Tudor inh	L3MBTL1 block	G9a inh
COc1ccc2c(c1)Sc1ccccc1N2	28µM*	18µM*	20µM*	40µM*	?	3.5µM*
Cn1cccc1C(=O)N1CCC[C@@]2(CCN(C(=O)Nc3cccc(F)c3)C2)C1	.	.	.	.	.	-2%[12.7 µM]
CCOc1ccc(-c2nc(C#N)c(N3CCCCCC3)o2)cc1	?	-2%	11µM*	35µM*	-30%	7.9µM*
O=C(O)c1cccc(N/N=C/c2ccc(F)c(F)c2)c1	39%	?	6%	-18%	16%	7.9µM*
CCN(CC)S(=O)(=O)c1ccc(NC(=O)NCc2noc3ccc(C)cc23)cc1	54%	-4%	-1%	-17%	.	3%[59 µM]
O=C(c1ccco1)N1CCC2(CC1)CN(c1cccc(-c3ccccc3)c1)C2	.	.	.	.	.	31%[12.7 µM]
CCCOc1ccc(C2/C(=C(/O)c3ccc(F)cc3)C(=O)C(=O)N2CCCN(C)C)cc1 (stereo not given)	18%	7%	3%	-13%	9%	40µM*
COc1ccccc1OCCCCNCCO	31%	-3%	1%	-17%	.	1%[12.7 µM]
CCC(=O)Nc1ccc(-c2nnc(SCC(=O)NCC3CCCO3)n2C)cc1 (stereo not given)	25%	1%	3%	-10%	15%	8.9µM*
Cc1ccc(C(=O)N2CCN(Cc3ccccc3)CC2)o1	4%	-13%	-12%	-17%	.	23%
O=C(/C=C/c1cn(-c2ccccc2)nc1-c1ccc2c(c1)OCCO2)NCCO	-17%	-4%	-30%	-18%	.	0%
O=C1c2ccccc2C(=O)N1c1ccc(S(=O)(=O)N2CCOCC2)cc1	29%	.	.	-4%	.	.
CC(=O)N[C@H]1[C@H](O[C@@H]2c3ccc(c(Cl)c3)Oc3cc4cc(c3O[C@@H]3O[C@H](CO)[C@@H](O)[C@H](O)C3C)Oc3ccc(cc3Cl)C[C@H]3NC(=O)[C@@H](N)c5ccc(O)c(c5)Oc5cc(O)cc(c5)[C@H](NC3=O)C(=O)N[C@H]4C(=O)N[C@H]3C(=O)N[C@@H]2C(=O)N[C@@H](C(=O)O)c2cc(O)cc(O[C@H]4O[C@H](CO)[C@@H](O)C(O)[C@@H]4O)c2-c2cc3ccc2O)O[C@H](CO)[C@@H](O)[C@@H]1O (stereo not given in full)	.	16µM*	.	.	.	7%[5.15 µM]
Nc1nc(NCc2ccco2)nc(N2CCCCCC2)c1[N+](=O)[O-]	?	-2%	50µM*	56µM*	-5%	?
COc1cccc(NC(=O)c2oc3ccccc3c2NC(=O)c2ccc(OC(C)C)cc2)c1	28%	-8%	-12%	-16%	.	-19%[59 µM]
O=C1c2oc3ccccc3c(=O)c2C(c2ccc(O)cc2)N1Cc1ccc2c(c1)OCO2 (stereo not given)	21%	-11%	-4%	-6%	.	5%[59 µM]
COc1cc(Br)c(C2CC(=O)Nc3cc4c(cc32)OCCO4)cc1OC (stereo not given)	-9%	8%	?	?	.	?
COc1cc(C(=O)Oc2c(OC)cc(C(=S)N3CCOCC3)cc2OC)cc(OC)c1OC	21%	-3%	-33%	-28%	-4%	?
O=C(Cn1c(=O)oc2cc(S(=O)(=O)NCc3ccccc3)ccc21)N(CCO)Cc1ccccc1	-4%	2%	1%	-15%	.	9%[59 µM]
CCN1CCN(Cc2c(O)ccc3c2O/C(=C\c2ccc(C)cc2)C3=O)CC1	35%	17%	?	-14%	5%	-11%
COc1ccc(N2CCN(C(CNC(=O)c3ccco3)c3ccco3)CC2)cc1 (stereo not given)	-15%	34%	-8%	-19%	-5%	28µM*
CCc1ccccc1N(C)C(=O)c1nn(-c2ccc(OC)cc2)c(=O)c2c1c1ccccc1n2C	36%	-8%	.	2%	.	-4%[59 µM]
Cc1c(Cl)cccc1NC(=O)Cc1cccs1	54%	-3%	3%	0%	0%	.
O=C(NC(=S)NCCO)c1sc2ccccc2c1Cl	38%	-8%	?	-8%	26%[11.4 µM]	25µM*
COc1ccc2[nH]c(C)c(C(=O)CN3CCN(C(=O)c4ccco4)CC3)c2c1	16%	-5%	1%	-17%	0%	50µM*
SMILES	HP1b chromo inh	GLS inh	BAZ2B inh	JMJD2A Tudor inh	L3MBTL1 block	G9a inh
CCOc1cc(N2CCOCC2)c(OCC)cc1NC(=O)CCS(=O)(=O)c1ccc(Cl)cc1	-17%	20%	.	-32%	0%	22µM*
O=C(Nc1nc2n(n1)C(c1ccc(F)cc1)C=C(c1ccccc1)N2)c1cccc([N+](=O)[O-])c1 (stereo not given)	48%	-25%	-11%	1%	.	-42%[59 µM]
Cc1ccc2[nH]cc(C(c3ccccc3)c3ccc(Cl)s3)c2c1 (stereo not given)	29%	0%	-33%	-26%	.	-17%[59 µM]
CCC(=O)N[C@@H]1CC(C(C)(C)NC(=O)CC)CC=C1C (stereo not given in full)	-12%	10%	-2%	50µM*	-2%	-41%
Clc1ccc(OCCCN2CCCCC2)c(Br)c1	?	-1%	79µM*	4µM*	-1%	3.5µM*
O=C(OCC(=O)N1CCc2ccccc21)c1c2c(nc3ccccc13)CCCC2	27%	-1%	-21%	-23%	-10%	?
COc1ccccc1CNC(=O)CCc1c(C)nc2c(c(C)nn2-c2ccc(C)c(C)c2)c1C	28%	3%	-1%	-14%	.	-1%[59 µM]
COc1ccc(C2=Nc3ccc(OC(F)(F)F)cc3NC(c3cccnc3)=N2)cc1	10%	-1%	-9%	?	.	-22%[59 µM]
OC(COC(c1ccc(F)cc1)c1ccc(F)cc1)CN1CCCC(C(F)(F)F)C1 (stereo not given)	?	13%	50µM*	3.5µM*	.	11µM*
O=C(Nc1cccnc1)Nc1cc(Cl)cc(Cl)c1	33%	9%	17%	0%	-8%	79µM*
Cn1c(SCC(=O)NC(=O)Cc2ccccc2)nnc1-c1ccc(F)cc1	-13%	3%	.	-17%	7%	.
CC1CCN(C(=O)CSc2nc3ncccc3[nH]2)CC1	-2%	7%	-7%	-5%	.	1%[0.0925 µM]
CCOc1cc2c(cc1/C=C/c1noc(C)c1[N+](=O)[O-])OC(C)C2 (stereo not given)	31%	8%	1%	2%	.	45µM*
O=C(CCCSc1ccccc1)Nc1nc(-c2ccccn2)cs1	16%	-4%	-1%	-27%	.	?
COc1ccc(NC(=O)C(=O)c2cc(C)n(-c3ccc(C)cc3)c2C)cc1Cl	25%	-8%	-11%	-22%	.	-2%[59 µM]
C#CCOCCOCCOCCNc1nc(N2CCN(C(=O)[C@H](CCC(=O)O)n3cc(C(N)[C@H](C)CC)nn3)CC2)nc(N2CCN(C(=O)[C@H](CCC(=O)O)n3cc(C(N)[C@H](C)CC)nn3)CC2)n1 (stereo not given in full)	-16%	-10%	79µM*	?	-2%	-33%[12.7 µM]
Cc1ccc(NC(=O)C(C)n2nnc3sc4c(c3c2=O)CCCC4)cc1Cl (stereo not given)	42%	-4%	-16%	-29%	.	?
Cc1cc(C)c(S(=O)(=O)c2ccccc2Cl)c(Cl)n1	.	.	-1%	.	4%	5%
CC(C)(C)c1ccc(C(=O)N2CCC(c3nc4ccccc4o3)CC2)cc1	29%	-8%	-7%	-15%	.	-35%[59 µM]
COc1ccc(S(=O)(=O)CCC(=O)Nc2cc(C)ccc2OC)cc1	33%	0%	-1%	-13%	.	28µM*
COCCNC(=S)N/N=C1\CC(C)CC(C)(C)C1 (stereo not given)	1%	-2%	?	-25%	6%	50µM*
Cc1cc(O)c(NC(=O)c2ccco2)cc1C	34%	98%	40%	3%	-21%[11.4 µM]	8.9µM*
